Data on eight compounds can be found in PubChem BioAssay AID2673 (National Center for Advancing Translational Sciences (NCATS), 2010).

A short description of the assay: qHTS Multiplex Assay to Identify Dual Action Probes in a Cell Model of Huntington: Cytoprotection confirmation (ATP). The text has this: NIH Chemical Genomics Center [NCGC]
NIH Molecular Libraries Probe Production centers Network [MLPCN]
Assay Submitter (PI): Wei Zheng
Huntington's disease is a neurodegenerative disorder caused by a trinucleotide repeat expansion in Exon 1 of the Huntingtin gene. The CAG trinucleotide encodes glutamine and polyglutamine expansions cause cell death in selective areas of the brain. Huntington polyglutamine repeats have the tendency to form aggregates which are observable in later stages of the disease. The exact nature of the aggregates, whether toxic, protective, or insignificant, is unclear.
A stable PC12 cell line containing a gene fusion of Exon 1 of the Huntingtin gene linked to GFP under the control of the inducible ecdysone promoter were used as the cell-based model of Huntington Disease for high throughput screening. Exon 1 of the Huntingtin gene contained an expansion of 103 polyglutamines (Q103) which, when expressed, caused cell death and distinct, bright GFP aggregates. The amount of cell death and the size and intensity of GFP aggregates increased over time and induction level. The cell death were quantified with a measurement of ATP content in the cells. A maximal 40-50% of cell death was observed when the Huntington gene was induced in this cell line.
We optimized this assay in a homogeneous 1536 well format. A quantitative high throughput screen (qHTS) was conducted on the PC12 cells which were induced to express the toxic fusion construct. Small molecules which prevented cell death were identified by using a luminescent ATP quantification method (Perkin Elmer's ATPlite).
PC12 cells stably containing a construct with an ecdysone inducible promoter expressing GFP fused to the exon 1 of HTTQ103 (Huntington protein which containing a 103 ployglutamine expansion) were used.
NCGC Assay Protocol Summary:
Sequence, Parameter, Description
1, Reagent, 5 uL 1500 cells/well 1536 TC treated White clear bottom plate
2, Compound, 23 nL Tebufenozide inducer (100 nM final) to all columns
3, Compound, 23 nL 40 uM to 0.5 nM Libraries
5, Reagent, 5 ul ATPLite cell death assay reagent
6, Detector, 4 sec integration with a Viewlux Luminescent
Media consisted of phenol red free DMEM + 5% equine serum (Hyclone # SH30072.03 ), 5% supplemented Bovine Calf Serum (Hyclone # SH30074.03 ), 1x pen/strep, no G418
(In qHTS, concentration-response curves come from the screen itself.)

Results filed as inconclusive are left out. Entries that show only a call come without a potency. Calls of active or inactive are those of the source. Calls come from the whole dose curve; as a rule, active = well fitted activation curve with a large enough effect; inconclusive = small, poorly fitted or top-dose-only effect; inactive = no such curve, though single readings can be large or run the other way.

As for `O=C1C=C2C=C[C@H]3C[C@]2(O1)[C@@H]1CCCCN13`, the Potency result was “inactive”.
To `C[C@H]1CC[C@@]2(NC1)O[C@@H]1C[C@H]3[C@@H]4CC=C5C[C@@H](O)CC[C@]5(C)[C@@H]4CC[C@]3(C)[C@@H]1[C@@H]2C` belongs “inactive”; to `O=C1C=C2C=CC3C[C@@]2(O1)C1CCCCN31` (stereo partly drawn), 12.6 µM (active).
To `O=C1C=C2C=C[C@H]3C[C@@]2(O1)[C@H]1CCCCN31` belongs “inactive”; to `C[C@@]1(CO)[C@H](O)CC[C@@]2(C)[C@H]1CC[C@H]1C[C@@H]3C[C@@]12CC[C@]3(O)CO`, “inactive”; to `CC[C@]1(C2=NCCN2)Cc2ccccc2O1`, “inactive”.
To `Oc1cc(Cl)ccc1Oc1ccc(Cl)cc1Cl` belongs “inactive”; to `CCC(C)C(=O)OC1C(O)C2C(CN3CC(C)CCC3[C@]2(C)O)C2C[C@]34O[C@@]5(O)C(OC(=O)C(C)(O)CC)CCC3(C)C5C(OC(C)=O)C(OC(C)=O)C4[C@@]21O` (stereo partly drawn), “inactive”.
